# “And” between values parts separate entries of the source, which are not always exact repeats. Identical values can stand only once. Records with an inconclusive call do not appear. A call without a number means that no potency is given here. Values without a mark were called inactive. The source made the active and inactive calls. The call rests on the fitted dose curve; in most records, active means well fitted curve in the direction sought with a large enough effect; inconclusive means small, poorly fitted or top-dose-only effect, or another doubt; inactive means no such curve, though single readings can be large; an effect the other way counts as inactive or inconclusive.
# Key:
# [1] = target: Cytochrome P450 3A7 (Homo sapiens) (UniProt P24462); experiment: Cytochrome P450 family 3 subfamily A member 7 (CYP3A7) small molecule antagonists: luciferase biochemical qHTS assay (AID 1963596); further: nearly all actives have a fitted effect of over 40% in size
# Procedure, shortened: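 Enzyme-substrate mix + cpd (DMSO), 10 min RT; + NADPH regen system, 1 h RT; + luciferin detection reagent, 20 min RT; luminescence read. Proluciferin substrate, P450-Glo format, 1536-well qHTS.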
# [2] = Viability qHTS for spleen associated tyrosine kinase inhibitor (SYKi) naive MV4-11 cells (AID 1963823); further: nearly all actives have a fitted effect of over 40% in size
# Procedure, shortened: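 Luminescence from CellTiter-Glo, developed 10 min at room temperature, gave viability of MV4-11 cells never exposed to SYK inhibitor. Cells (500/well) had been incubated with compounds for 72 hr under standard culture conditions.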
# [3] = Viability qHTS for spleen associated tyrosine kinase inhibitor (SYKi) drug resistant MV4-11 cells (AID 1963824); further: nearly all actives have a fitted effect of over 35% in size
# Procedure, shortened: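 CellTiter-Glo luminescence, read 10 min after reagent addition, reports viability after a 72 hr compound exposure. Cells are an MV4-11 line made resistant to SYK inhibition, seeded at 500 per well onto compound-containing plates.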
# [4] = Quantitative highthroughput screen to assess conditional lethalithy of NOMO1 cells grown in RPMI1640 with untreated serum (RPMI+s) (AID 1963876); further: nearly all actives have a fitted effect of over 35% in size
# Procedure, shortened: (§1)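 Each medium arm—HPLM with 10% dialyzed FBS, or RPMI1640 with 5 mM glucose and 10% untreated or dialyzed FBS—was screened against an 11-point, 3-fold compound titration for 48 h at 37 °C, with CellTiter-Glo luminescence as endpoint.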
# [5] = Quantitative highthroughput screen to assess conditional lethalithy of NOMO1 cells grown in RPMI1640 with dialyzed fetal bovine serum (RPMI+ds) (AID 1963877); further: nearly all actives have a fitted effect of over 30% in size; on Viability: series mostly up to about 46 µM
# Procedure, shortened: as §1
# [6] = Quantitative highthroughput screen to assess conditional lethalithy of P12 Ichikawa cells grown in RPMI1640 with dialyzed fetal bovine serum (RPMI+ds) (AID 1963880); conditions: Potency: P12-Ichikawa viability; further: nearly all actives have a fitted effect of over 35% in size
# Procedure, shortened: as §1
# [7] = Quantitative highthroughput screen to assess conditional lethalithy of P12 Ichikawa cells grown in RPMI1640 with untreated serum (RPMI+s) (AID 1963881); conditions: Potency: viability; further: nearly all actives have a fitted effect of over 35% in size; on Viability: series mostly up to about 46 µM
# Procedure, shortened: as §1
# [8] = Quantitative highthroughput screen to assess conditional lethalithy of SEM cells grown in RPMI1640 with unreated serum (RPMI+s) (AID 1963883); further: nearly all actives have a fitted effect of over 35% in size
# Procedure, shortened: as §1
# [9] = Cellular viability qHTS for adrenocortical cancer (ACC) cell line SW-13 (AID 1963989); conditions: SW-13 ACC cells viability, CellTiter-Glo, 48 h; activity (max response): active compounds read low; further: nearly all actives have a fitted effect of over 65% in size;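 on activity (max response): cells grown in serum-free medium with ITS supplement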
# Procedure, shortened: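 Here, serum-free SW-13 cultures were dosed up to 46 uM. Following 48 h, ATP-dependent luminescence (CellTiter-Glo) reported viable cells, and logistic modeling produced IC50 values.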
# [10] = Cellular viability qHTS for adrenocortical cancer (ACC) cell line NCI-H295R (AID 1963990); further: nearly all actives have a fitted effect of over 60% in size
# Procedure, shortened: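 Viability of NCI-H295R after 48 h of treatment (final up to 46 uM) measured through cellular ATP luminescence.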
# [11] = Quantitative highthroughput screen to assess conditional lethalithy of P12 Ichikawa cells grown in Human Plasma-Like Medium with dialyzed fetal bovine serum (HPLM+ds) (AID 1963879); conditions: Potency: viability; further: nearly all actives have a fitted effect of over 35% in size; on Viability: series mostly up to about 46 µM
# Procedure, shortened: as §1
# [12] = Quantitative highthroughput screen to assess conditional lethalithy of SEM cells grown in Human Plasma-Like Medium with dialyzed fetal bovine serum (HPLM+ds) (AID 1963882); further: nearly all actives have a fitted effect of over 35% in size; on Viability: series mostly up to about 46 µM
# Procedure, shortened: as §1
# [13] = Quantitative highthroughput screen to assess conditional lethalithy of SEM cells grown in RPMI1640 with dialyzed fetal bovine serum (RPMI+ds) (AID 1963884); further: nearly all actives have a fitted effect of over 35% in size; on Viability: series mostly up to about 46 µM
# Procedure, shortened: as §1
# [14] = Quantitative highthroughput screen to assess conditional lethalithy of NOMO1 cells grown in Human Plasma-Like Medium with dialyzed fetal bovine serum (HPLM+ds) (AID 1963878); further: nearly all actives have a fitted effect of over 35% in size
# Procedure, shortened: as §1
# Potency means the concentration at half of the fitted maximal effect.
# Chain of Cytochrome P450 3A7 (Homo sapiens) (P24462 whole entry, looked up): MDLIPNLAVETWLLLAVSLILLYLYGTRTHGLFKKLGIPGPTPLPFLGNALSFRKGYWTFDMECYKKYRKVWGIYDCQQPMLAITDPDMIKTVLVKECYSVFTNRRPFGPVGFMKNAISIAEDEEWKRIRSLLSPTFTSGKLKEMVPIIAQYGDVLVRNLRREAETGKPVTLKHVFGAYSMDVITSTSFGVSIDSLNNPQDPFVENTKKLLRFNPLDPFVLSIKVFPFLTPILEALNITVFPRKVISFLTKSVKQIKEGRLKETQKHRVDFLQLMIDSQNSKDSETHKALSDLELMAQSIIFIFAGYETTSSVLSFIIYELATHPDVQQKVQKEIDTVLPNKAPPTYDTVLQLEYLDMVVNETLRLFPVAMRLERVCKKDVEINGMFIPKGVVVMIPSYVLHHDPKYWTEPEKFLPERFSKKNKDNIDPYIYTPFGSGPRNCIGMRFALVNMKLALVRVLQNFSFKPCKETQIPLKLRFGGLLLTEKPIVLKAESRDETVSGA
Compound,Potency [1],Potency [2],Potency [3],Potency [4],Potency [5],Potency [6],Potency [7],Potency [8],activity (max response) [9],Potency [10],Potency [11],Potency [12],Potency [13],Potency [14],Potency [9]
O=c1[nH]cnc2[nH]ncc12,inactive,inactive,inactive,inactive,inactive,inactive,inactive,inactive,1.44% and -3.08%,inactive,–,–,–,–,–
CCC[C@@H]1C[C@@H](C(=O)N[C@@H]([C@H]2O[C@H](SC)[C@H](O)[C@@H](O)[C@H]2O)[C@@H](C)O)N(C)C1,inactive,inactive,inactive,inactive,inactive,inactive,inactive,–,–,inactive,inactive,inactive,inactive,–,–
CNS(=O)(=O)CCc1ccc2[nH]cc(C3CCN(C)CC3)c2c1,inactive,inactive,inactive,inactive,inactive,inactive,–,inactive,-14.7%,inactive,inactive,inactive,–,inactive,–
O=C(Nc1cccnn1)N1CCC(=Cc2cccc(Oc3ccc(C(F)(F)F)cn3)c2)CC1,inactive,7.42 µM (active),10.3 µM (active) and 6.61 µM (active),inactive,inactive,inactive,–,inactive,–,–,inactive,inactive,–,–,–
c1ccc([C@H]2CN3CCSC3=N2)cc1,inactive,inactive,inactive,inactive,inactive,inactive,inactive,–,-16.6% and 4.55%,inactive,inactive,inactive,inactive,–,–
COc1cc2c(cc1OC)CN(CCc1ccc(NC(=O)c3cc(OC)c(OC)cc3NC(=O)c3cnc4ccccc4c3)cc1)CC2,inactive,inactive,inactive,inactive,inactive,–,–,–,-4.36%,inactive,–,–,–,inactive,–
CNC1CCCN(c2c(F)cc3c(=O)c(C(=O)O)cn(C4CC4)c3c2OC)C1 (stereo not given),inactive,inactive,inactive,inactive,inactive,inactive,inactive,inactive,2.01% and 5.57%,inactive,inactive,inactive,inactive,–,–
COc1cc2ncnc(Nc3cc(Br)c(O)c(Br)c3)c2cc1OC,inactive,11.8 µM (active) and 11.6 µM (active),13.2 µM (active) and 9.2 µM (active),inactive,inactive,–,inactive,inactive,–,inactive,inactive,inactive,–,inactive,–
CC(C)CC(=O)Nc1n[nH]c2c1CN(C(=O)C1CCN(C)CC1)C2(C)C,inactive,206 nM (active) and 417 nM (active),259 nM (active) and 468 nM (active),3720 nM (active),5900 nM (active),4690 nM (active),4180 nM (active),1050 nM (active),–,–,–,2640 nM (active),4690 nM (active),6620 nM (active),3980 nM (active)
CC(=O)c1cnc2ccc(-c3cc(Cl)c(O)c(Cl)c3)nc2c1NC1CCC(CN(C)C)CC1 (stereo not given),inactive,4.7 nM (active) and 0.8 nM (active),11.9 nM (active) and 2.9 nM (active),132 nM (active),132 nM (active),132 nM (active),148 nM (active),74.1 nM (active),–,–,–,74.1 nM (active),58.8 nM (active),66 nM (active),75.1 nM (active)
CO[C@@H]1COCC[C@@H]1N[C@@H]1CC[C@@](C(=O)N2CCc3ncc(C(F)(F)F)cc3C2)(C(C)C)C1,inactive,inactive,inactive,inactive,inactive,–,–,–,-5.19%,inactive,–,–,–,–,–
CC[N+](CC)(CC)CCOc1cccc(OCC[N+](CC)(CC)CC)c1OCC[N+](CC)(CC)CC,inactive,inactive,inactive,inactive,inactive,inactive,inactive,inactive,11.3% and -11.4%,inactive,inactive,–,inactive,–,–
Cc1nc2n(c(=O)c1CCN1CCC(c3noc4cc(F)ccc34)CC1)CCCC2,inactive,inactive,inactive,inactive,inactive,inactive,inactive,inactive,-10.2%,inactive,inactive,inactive,inactive,–,–
C#CCN[C@@H]1CCc2ccccc21,inactive,inactive,inactive,inactive,inactive,inactive,inactive,–,–,inactive,inactive,inactive,inactive,–,–
C=CC(=O)Nc1cc2c(Nc3ccc(F)c(Cl)c3)ncnc2cc1OCCCN1CCOCC1,inactive,596 nM (active) and 742 nM (active),944 nM (active) and 742 nM (active),inactive,2960 nM (active),inactive,5260 nM (active),–,–,–,–,–,–,3320 nM (active),3550 nM (active)
Nc1nc(N)nc(-c2cc(Cl)ccc2Cl)n1,inactive,inactive,inactive,inactive,inactive,inactive,inactive,–,2.1% and -6.28%,inactive,–,–,inactive,–,–
C=CCn1c(=O)c2cnc(Nc3ccc(N4CCN(C)CC4)cc3)nc2n1-c1cccc(C(C)(C)O)n1,10000 nM (active),0.525 µM (active),259 nM (active) and 372 nM (active),1050 nM (active),418 nM (active),1870 nM (active),2640 nM (active),418 nM (active),–,1000 nM (active),1050 nM (active),235 nM (active),148 nM (active),–,3550 nM (active)

# Reference: PubChem BioAssay (NCATS)
